This note sets out measurements from PubChem BioAssay (NCATS).

“And” between values parts separate entries of the source, which are not always exact repeats. Identical values can stand only once. Inconclusive results are not listed. Where a structure was tested more than once in an assay, its records may differ in their call. The source made the active and inactive calls. Calls come from the whole dose curve; as a rule, active = well fitted inhibition curve with a large enough effect; inconclusive = small, poorly fitted or top-dose-only effect; inactive = no such curve, though single readings can be large or run the other way.
% is set by controls: 0 for no effect and ±100 for the full control effect; potency is the fitted concentration of half-maximal effect.

The assay can be described thus: Confirmatory qHTS for small molecule stabilizers of the endoplasmic reticulum resident proteome: Secreted ER Calcium Modulated Protein (SERCaMP) assay (AID 1508628). Note: nearly all actives have a fitted effect of over 40% in size. Conditions: SERCaMP secreted luciferase ER calcium/proteostasis reporter; series mostly up to 76.3 µM. The text has this: Assay Provider: Brandon K. Harvey Ph.D.
National Institute on Drug Abuse, National Institutes of Health, Baltimore, MD
Endoplasmic reticulum (ER) dysregulation is associated with human pathologies including neurodegenerative, cardiovascular, muscular, and diabetic conditions. Maintenance of ER calcium is critical for functions of the ER and its depletion can lead to loss of ER resident proteins, in a process termed exodosis. Therapeutic compounds capable of attenuating the redistribution of ER proteins under pathological conditions may slow or stop disease progression. To identify such compounds, we performed a quantitative high-throughput screen (qHTS) using the SERCaMP assay, which monitors secretion of ER resident proteins triggered by calcium depletion.
SERCaMP was initially developed as a reporter of ER calcium homeostasis using a Gaussia luciferase with a modified signal peptide and carboxy-terminus (GLuc-SERCaMP), modifications that confer secretion of the reporter in response to ER calcium depletion (Henderson et al., 2014). The assay was used to screen 9,501 compounds, including a collection of drugs approved by the FDA (US), EMA (EU), NHI (Japan), and HC (Canada) regulatory agencies (Huang et al., 2011). Since the SERCaMP reporter reflects the exodosis phenomenon (Trychta et al., 2018a), compounds identified in the screen have the potential to prevent exodosis by different mechanisms such as stabilizing ER calcium or augmenting ERS retrieval.
1. Henderson, M.J., Wires, E.S., Trychta, K.A., Richie, C.T., and Harvey, B.K. (2014). SERCaMP: a carboxy-terminal protein modification that enables monitoring of ER calcium homeostasis. Mol Biol Cell 25, 2828-2839.
2. Huang, R., Southall, N., Wang, Y., Yasgar, A., Shinn, P., Jadhav, A., Nguyen, D.T., and Austin, C.P. (2011). The NCGC pharmaceutical collection: a comprehensive resource of clinically approved drugs enabling repurposing and chemical genomics. Sci Transl Med 3, 80ps16.
3. Trychta, K.A., Back, S., Henderson, M.J., and Harvey, B.K. (2018a). KDEL Receptors Are Differentially Regulated to Maintain the ER Proteome under Calcium Deficiency. Cell Rep 25, 1829-1840 e1826.
SEQUENCE No. (1, 2, 3, etc.); […] (e.g., Cells, Incubation, Reagent, etc.); VALUE and DESCRIPTION.
1; Reagent; 5 uL; 1000 SH-SY5Y cells per wells
3; Compound; 23 nL; Control inhibitor / compound library
5; Reagent; 100 nM; Thapsigargin
7; Reagent; 1 uL; 0.5x coelenterazine
8; Detection; Luminescence; ViewLux imaging system
NOTES (numbers refer to sequence above)
1; SH-SY5Y human neuroblastoma cells stably expressing GLuc-SERCaMP (SH-SY5Y-GLuc-ASARTDL) cells were seeded in 1,536 well white tissue culture treated plates (Corning, Cat# 7464) in DMEM-high glucose-sodium pyruvate (ThermoFisher Scientific, Cat #10569) supplemented with 10% bovine growth serum (Hyclone), 10 U/ml penicillin (Gibco), 10 ug/ml streptomycin (Gibco), and 20 mM HEPES.
2; Assay plates were incubated for 5 hour at 37C in a humidified incubator containing 5% CO2.
3; qHTS libraries (23 nl, final concentrations of 1.53 uM, 7.67 uM, 38.3 uM) or controls (neutral control: DMSO, positive control: dantrolene) were added using a Kalypsis pin-tool Robotic System equipped with 1536 pinheads.
4; Cells were then incubated for 16 hours at 37C, 5% CO2.
5; Thapsigargin was added at 100 nM to deplete ER calcium stores.
6; Cells were incubated for 4 hour (37 °C, 5% CO2)
7; Gaussia luciferase in the medium was measured by adding 1 ul of 0.5x coelenterazine (final concentration 0.07x) prepared in Gaussia Luciferase Glow Assay Buffer (Pierce), without addition of the Cell Lysis Buffer Reagent.
8; Luminescence was measured using a ViewLux […] CCD imaging system (Perkin Elmer) equipped with clear filters. […] The same controls were also used for the calculation of the Z' factor, a measure of assay quality control, as previously described (Zhang et al., 1999). […]
(In general: Quantitative high-throughput screening tests each substance at several concentrations.)
`CN1C2CCC1CC(OC(=O)C1CCC(C(=O)OC3CC4CCC(C3)N4C)(c3ccccc3)c3ccccc31)C2` (centres undefined): the Potency is 4.47 µM (active).

For `CN1CCN(c2ccc3ccccc3n2)CC1`, the Potency entry was “inactive”.

As to `NC(N)=NCCCCCCCCCCN=C(N)N`, the Potency entry was “inactive”.

For `CC(C)(O)C1OC2CCC3(C)C(O)(CCC4Cc5c([nH]c6ccccc56)C43C)C2=CC1=O` (centres undefined), the Potency is 28.2 µM (active).

Turning to `CC(C)(O)[C@H]1O[C@@H]2CC[C@]3(C)[C@@]4(C)c5[nH]c6ccccc6c5C[C@@H]4CC[C@]3(O)C2=CC1=O`, the Potency is 20 µM (active).

Consider `CN1CC[C@@]23CCCCC2C1Cc1ccc(O)cc13` (some centres undefined), for which the Potency is 3.98 µM (active).

`CN(C(=O)Cc1ccc(Cl)c(Cl)c1)[C@H](CN1CCCC1)c1ccccc1`: the Potency entry was “inactive”.

Take `C[C@@H](C(=O)OC1C[C@H]2CC[C@@H](C1)N2C)c1ccc(Br)cc1` (some centres undefined): the Potency was 31.6 µM (active).

Turning to `CCC(Oc1ccc(Cl)cc1)C(=O)OC1CC2CCC(C1)N2C` (centres undefined), the Potency is 8.91 µM (active).

Take `CCN(CC)CCO[C@H]1CC[C@@]2(C)C(=CC[C@@H]3[C@H]2CC[C@]2(C)C(=O)CC[C@H]32)C1`: the Potency is 31.6 µM (active).

With `CNc1ccc2oc(C[C@H]3O[C@]4(CC[C@H]3C)O[C@H]([C@H](C)C(=O)c3ccc[nH]3)[C@H](C)C[C@H]4C)nc2c1C(=O)O`, the Potency entry is “inactive”.

Turning to `O[C@@H]1[C@H](O)[C@H]2[C@@H](O)CCN2C[C@@H]1O`, the Potency entry was “inactive”.

For `Oc1ccc2c3c1O[C@H]1c4c(c5ccccc5n4Cc4ccccc4)C[C@]4(O)[C@H](C2)N(CC2CC2)CC[C@@]314`, the Potency result was “inactive”.

Regarding `Cl.Cl.Cl.Cl.Cl.Cl.N.N.N.N.NNNNN.NNNNN.O.O.[Ru].[Ru].[Ru]`, the Potency was 15.8 µM (active).

Regarding `C[C@H]1C[C@H](C)C(=O)[C@@H]([C@H](O)CC2CC(=O)NC(=O)C2)C1`, the Potency was 0.282 µM (active).

As to `OC[C@@H]1[C@@H](O)[C@H](O)[C@H]2[C@@H](O)CCN21`, the Potency entry was “inactive”.

Regarding `COc1ccc2[nH]cc(C3=CCNCC3)c2c1`, the Potency was 12.6 µM (active) and 35.5 µM (active).

Turning to `CC(C)[C@@]1(NC(=O)[C@@H]2C[C@H]3c4cccc5[nH]cc(c45)C[C@@H]3N(C)C2)O[C@@]2(O)[C@H]3CCCN3C(=O)[C@H](Cc3ccccc3)N2C1=O`, the Potency was 35.5 µM (active) and inactive.

Turning to `CC(C)C[C@H](NC(=O)[C@H](Cc1ccccc1)NC(=O)CNC(=O)[C@H](C)NC(=O)[C@@H](N)Cc1ccc(O)cc1)C(=O)O`, the activity change, negative = decrease was 16.6% [at 9.4 µM] (inactive).

Regarding `C=CCN1CCC2(C)c3cc(O)ccc3CC1C2C` (centres undefined), the Potency entry is “inactive”.

As for `CCC(Sc1ccccc1)C(=O)OC1CC2CCC(C1)N2C` (centres undefined), the Potency is 5.62 µM (active).

For `C[C@H]1CCC/C=C/C2C[C@H](O)C[C@H]2[C@H](O)/C=C/C(=O)O1` (some centres undefined), the Potency result is “inactive”.

For `CC(C)(O)C1O[C@H]2CC[C@@]3(C)[C@@](O)(CC[C@H]4Cc5c([nH]c6ccccc56)[C@@]43C)C2=CC1=O` (some centres undefined), the Potency is 39.8 µM (active).

For the compound `c1ccc2sc(C3(N4CCCC4)CCCCC3)cc2c1`, the Potency was 39.8 µM (active).
